From PubChem BioAssay (Tox21)
Several values for one entry are separate records, joined by “and”; a condition that tells them apart may be missing. Equal values may be shown once. Inconclusive results are not listed. Where a call stands in place of a potency, no number is given. The source holds several records for some structures; these can differ, active in one and inactive in another. Activity calls are given as the source filed them. Unless noted, the call rests on the fitted dose curve; in most records, active means well fitted curve in the direction sought with a large enough effect in the repeat runs; inconclusive means weak or mixed curves; inactive means no such curve, though single readings can be large; an effect the other way counts as inactive or inconclusive.

What was measured:
[1] = qHTS assay to identify small molecule agonists of the estrogen receptor alpha (ER-alpha) signaling pathway in the presence of an antagonist - cell viability counter screen (AID 1259386); further: series mostly up to about 92 µM; nearly all actives have a fitted effect of over 30% in size
Method in brief: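 Compounds tested at 15 concentrations for 22 h at 37C alongside 10.0nM (final) ICI-182,780 antagonist, in VM7Luc4E2 cells grown in phenol red-free, charcoal-stripped medium. Viability read by CellTiter-Fluor fluorescence after 1 h reagent incubation.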

[2] = target: Progesterone receptor (Homo sapiens) (UniProt P06401); experiment: qHTS assay to identify small molecule agonists of the progesterone receptor (PR) signaling pathway (AID 1346784; calls by dose curve; further: nearly all actives have a fitted effect of over 30% in size; further: potency means the concentration at half of the fitted maximal effect)
Chain of Progesterone receptor (Homo sapiens) (P06401 whole entry, looked up): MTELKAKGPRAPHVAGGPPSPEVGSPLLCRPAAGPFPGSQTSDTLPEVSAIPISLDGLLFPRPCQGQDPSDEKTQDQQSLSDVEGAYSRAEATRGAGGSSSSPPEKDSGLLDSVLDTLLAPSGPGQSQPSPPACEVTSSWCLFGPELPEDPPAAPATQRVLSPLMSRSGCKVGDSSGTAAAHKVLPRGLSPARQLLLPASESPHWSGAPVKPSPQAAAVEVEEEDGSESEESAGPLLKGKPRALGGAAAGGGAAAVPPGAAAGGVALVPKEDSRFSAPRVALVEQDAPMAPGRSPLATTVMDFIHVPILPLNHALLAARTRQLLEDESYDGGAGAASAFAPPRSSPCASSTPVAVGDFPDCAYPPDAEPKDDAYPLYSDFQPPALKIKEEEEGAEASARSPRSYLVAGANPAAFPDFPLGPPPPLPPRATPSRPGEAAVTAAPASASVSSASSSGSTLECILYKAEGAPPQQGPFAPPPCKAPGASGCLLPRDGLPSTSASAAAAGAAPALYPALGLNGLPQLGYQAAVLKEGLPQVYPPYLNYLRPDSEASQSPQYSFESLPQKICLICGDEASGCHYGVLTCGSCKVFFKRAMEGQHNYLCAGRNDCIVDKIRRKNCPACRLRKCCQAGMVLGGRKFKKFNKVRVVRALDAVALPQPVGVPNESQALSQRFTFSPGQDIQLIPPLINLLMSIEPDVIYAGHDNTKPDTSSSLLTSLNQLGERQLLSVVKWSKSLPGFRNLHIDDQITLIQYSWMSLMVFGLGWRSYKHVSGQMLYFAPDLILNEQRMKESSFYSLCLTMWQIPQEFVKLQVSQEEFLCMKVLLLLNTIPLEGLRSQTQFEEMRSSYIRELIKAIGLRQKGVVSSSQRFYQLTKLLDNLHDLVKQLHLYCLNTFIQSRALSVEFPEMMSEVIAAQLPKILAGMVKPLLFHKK
Method in brief: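 PR-UAS-bla HEK 293T cells carrying a UAS-driven beta-lactamase reporter were seeded in medium with 2% charcoal-stripped FBS, preincubated 6 hr at 37C, then exposed to compounds in DMSO for 16 hr; agonism was read by LiveBLAzer B/G FRET fluorescence.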

[3] = qHTS assay to identify small molecule antagonists of the progesterone receptor (PR) signaling pathway - cell viability counter screen (AID 1346798); further: series mostly up to about 92 µM; nearly all actives have a fitted effect of over 50% in size
Method in brief: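 PR-UAS-bla HEK293T cells in medium with 2% charcoal-stripped FBS were treated with compounds plus R5020 for 16 hr at 37C. Cell viability was then read by CellTiter-Glo luminescence after 30 min at room temperature in the same wells.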

[4] = qHTS assay to identify small molecule agonists of the progesterone receptor (PR) signaling pathway - cell viability counter screen (AID 1346799; calls by dose curve; further: nearly all actives have a fitted effect of over 45% in size)
Method in brief: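 PR-UAS-bla HEK293T cells, 3,000 per well in medium with 2% charcoal-stripped FBS, were preincubated 6 hr at 37C, then exposed to compounds for 16 hr; viability was read as CellTiter-Glo luminescence after 30 min at room temperature.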

[5] = qHTS assay to identify small molecule antagonists of the TGF-beta/Smad signaling pathway - cell viability counter screen (AID 1346824); further: nearly all actives have a fitted effect of over 50% in size
Method in brief: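 Cytotoxicity counter-screen run in the same wells as the beta-lactamase Smad reporter read: CellTiter-Glo luminescence after 30 min at room temperature. HEK 293T SBE-bla cells had 5 hr compound exposure at 37 C with TGF-beta1 (0.25 ng/mL stock).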

[6] = qHTS assay to identify small molecule agonists of the TGF-beta/Smad signaling pathway - cell viability counter screen (AID 1346829); further: nearly all actives have a fitted effect of over 45% in size; further: potency means the concentration at half of the fitted maximal effect
Method in brief: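 CellTiter-Glo luminescence readout; SBE-bla HEK 293T cells, overnight plating, compound 5 hr at 37 C/5% CO2, then bla substrate 2 hr RT, then CellTiter-Glo 30 min RT.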

[7] = qHTS assay to identify small molecule agonists of the TGF-beta/Smad signaling pathway (AID 1346859; active means well fitted activation curve with a large enough effect in the signal ratio in the repeat runs, not every such curve was filed as active; the % refers to the signal ratio; further: series mostly up to about 77 µM)
Method in brief: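 HEK 293T cells stably carrying a beta-lactamase reporter driven by the Smad binding element were seeded overnight, exposed to DMSO-dissolved compounds for 5 hr at 37 C, 5% CO2, then loaded with FRET substrate for 2 hr at room temperature.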

[8] = target: Thyrotropin-releasing hormone receptor (Homo sapiens) (UniProt P34981); experiment: qHTS assay to identify small molecule antagonists of the thyrotropin-releasing hormone receptor (TRHR) signaling pathway (AID 1346877; active means well fitted inhibition curve with a large enough effect in the repeat runs, not every such curve was filed as active; further: potency means the concentration at half of the fitted maximal effect)
Chain of Thyrotropin-releasing hormone receptor (Homo sapiens) (P34981 whole entry, looked up): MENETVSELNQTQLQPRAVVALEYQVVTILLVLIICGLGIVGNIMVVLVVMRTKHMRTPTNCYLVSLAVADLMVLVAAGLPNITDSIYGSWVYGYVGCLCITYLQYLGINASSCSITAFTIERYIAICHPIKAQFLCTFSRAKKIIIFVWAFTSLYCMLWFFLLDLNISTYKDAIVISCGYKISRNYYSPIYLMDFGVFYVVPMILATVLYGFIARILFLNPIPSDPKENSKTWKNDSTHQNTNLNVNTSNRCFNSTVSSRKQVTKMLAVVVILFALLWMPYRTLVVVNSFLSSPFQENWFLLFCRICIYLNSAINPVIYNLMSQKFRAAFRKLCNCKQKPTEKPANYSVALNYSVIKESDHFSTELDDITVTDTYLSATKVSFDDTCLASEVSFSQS
Method in brief: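 Antagonist mode: after a 5 min room-temperature compound exposure, cells were stimulated with 1 nM (final) TRH. Dye-loaded TRHR-HEK293 cells were used, and calcium-dependent fluorescence was followed for 3 min, with 15-point titrations run in triplicate.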

[9] = target: Thyrotropin-releasing hormone receptor (Homo sapiens) (UniProt P34981); experiment: qHTS assay to identify small molecule agonists of the thyrotropin-releasing hormone receptor (TRHR) signaling pathway (AID 1346891; calls by dose curve; further: series mostly up to about 58 µM)
Method in brief: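 TRHR-expressing HEK293 cells were plated 18 h at 37 °C/5% CO2, loaded with calcium dye 2 h at 37 °C, then given compound in DMSO; fluorescence was read kinetically for 3 min at 1 s intervals.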

[10] = Human pregnane X receptor (PXR) small molecule agonists, qHTS cell viability counter screen (AID 1346977); further: nearly all actives have a fitted effect of over 50% in size; further: potency means the concentration at half of the fitted maximal effect
Method in brief: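 PXR-Luc HepG2 cells in medium with 5% charcoal-stripped FBS were pre-incubated 5hr, then exposed to compounds for 24hr at 37C. Viability was read in the same wells by CellTiter-Fluor fluorescence, reagent added after 23hr with a 1hr incubation.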

[11] = Caspase-3/7 induction in HepG2 cells by small molecules, qHTS assay (AID 1346978); further: nearly all actives have a fitted effect of over 15% in size
Method in brief: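 Caspase-3/7 induction was measured by Caspase-Glo 3/7 luminescence (30 min, room temperature) after a 17 hr compound exposure of wild-type HepG2 cells seeded at 2,000 per well and pre-incubated 5 hr.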

[12] = Caspase-3/7 induction in CHO-K1 cells by small molecules, qHTS cell viability counter screen (AID 1346979); further: nearly all actives have a fitted effect of over 35% in size; further: potency means the concentration at half of the fitted maximal effect
Method in brief: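 Wild-type CHO-K1 cells were seeded at 1,500 per well, rested 5hr at 37 C, then exposed to compounds in DMSO. After 16hr, CellTiter-Fluor reagent was added and fluorescence read 1hr later as the viability measure.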

[13] = Caspase-3/7 induction in CHO-K1 cells by small molecules, qHTS assay (AID 1346980); further: nearly all actives have a fitted effect of over 15% in size
Method in brief: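 Luminescent Caspase-Glo 3/7 read (30min, room temperature) quantified apoptosis induction. Cells were wild-type CHO-K1, treated with compound for 17hr at 37 C and 5% CO2.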

[14] = Caspase-3/7 induction in HepG2 cells by small molecules, qHTS cell viability counter screen (AID 1346981); further: nearly all actives have a fitted effect of over 30% in size; further: potency means the concentration at half of the fitted maximal effect
Method in brief: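 CellTiter-Fluor fluorescence measured viability in the same wells used for Caspase-Glo 3/7. HepG2 (wild type) at 2,000 cells/well were pre-incubated 5 hr, dosed, and given reagent at 16 hr, with 1 hr further at 37C.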

[15] = target: Nuclear receptor subfamily 1 group I member 2 (Homo sapiens) (UniProt O75469); experiment: Human pregnane X receptor (PXR) small molecule agonists, qHTS assay (AID 1346982); further: nearly all actives have a fitted effect of over 35% in size; further: potency means the concentration at half of the fitted maximal effect
Chain of Nuclear receptor subfamily 1 group I member 2 (Homo sapiens) (O75469 whole entry, looked up): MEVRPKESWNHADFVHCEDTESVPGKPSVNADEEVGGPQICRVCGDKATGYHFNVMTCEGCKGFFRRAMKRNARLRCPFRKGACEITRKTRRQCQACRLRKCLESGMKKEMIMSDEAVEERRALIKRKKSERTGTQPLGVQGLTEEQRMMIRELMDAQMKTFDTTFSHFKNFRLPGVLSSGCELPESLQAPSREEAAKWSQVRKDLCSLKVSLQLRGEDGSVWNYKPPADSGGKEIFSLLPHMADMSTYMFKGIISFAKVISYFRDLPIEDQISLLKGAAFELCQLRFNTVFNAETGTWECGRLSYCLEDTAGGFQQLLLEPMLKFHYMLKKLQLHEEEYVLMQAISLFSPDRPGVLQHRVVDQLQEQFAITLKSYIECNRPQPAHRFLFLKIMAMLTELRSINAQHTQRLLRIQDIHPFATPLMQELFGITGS
Method in brief: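 Agonist mode: luminescence from ONE-Glo after 24 h compound exposure at 37C in HepG2 cells carrying hPXR-responsive CYP3A4 luciferase, plated in charcoal-stripped serum medium 5 h beforehand.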

[16] = target: Acetylcholinesterase (Homo sapiens) (UniProt P22303); experiment: Acetylcholinesterase (AChE) small molecule antagonists: colormetric cell-based qHTS assay (AID 1347395; calls by dose curve; further: nearly all actives have a fitted effect of over 30% in size)
Chain of Acetylcholinesterase (Homo sapiens) (P22303 whole entry, looked up): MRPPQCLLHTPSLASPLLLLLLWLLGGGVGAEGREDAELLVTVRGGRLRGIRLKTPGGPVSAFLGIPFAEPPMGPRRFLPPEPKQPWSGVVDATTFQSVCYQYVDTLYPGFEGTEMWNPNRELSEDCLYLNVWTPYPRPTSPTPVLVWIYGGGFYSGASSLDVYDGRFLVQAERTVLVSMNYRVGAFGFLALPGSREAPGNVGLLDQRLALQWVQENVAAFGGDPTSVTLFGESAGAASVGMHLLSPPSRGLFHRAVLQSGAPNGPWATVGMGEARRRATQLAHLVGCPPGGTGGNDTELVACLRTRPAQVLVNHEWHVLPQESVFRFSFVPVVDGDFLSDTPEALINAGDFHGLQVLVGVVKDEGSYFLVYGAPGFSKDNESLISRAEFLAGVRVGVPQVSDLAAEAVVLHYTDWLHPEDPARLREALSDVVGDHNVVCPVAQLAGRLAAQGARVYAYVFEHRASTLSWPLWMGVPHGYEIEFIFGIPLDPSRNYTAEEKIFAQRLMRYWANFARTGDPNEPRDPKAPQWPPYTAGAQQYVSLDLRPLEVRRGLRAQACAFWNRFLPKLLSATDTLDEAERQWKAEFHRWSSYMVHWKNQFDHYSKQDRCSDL
Method in brief: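 SH-SY5Y cells, plated overnight at 37 C, were exposed to compounds for 30 min at 37 C and 5% CO2. Acetylthiocholine plus DTNB was then added, and thiocholine from endogenous AChE was quantified colorimetrically after 90 min at 37 C.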

[17] = target: Progesterone receptor (Homo sapiens) (UniProt P06401); experiment: qHTS assay to identify small molecule antagonists of the progesterone receptor (PR) signaling pathway (AID 1346795; active means well fitted inhibition curve with a large enough effect in the signal ratio in the repeat runs, not every such curve was filed as active; the % refers to the signal ratio; further: potency means the concentration at half of the fitted maximal effect)
Method in brief: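 PR-UAS-bla HEK293T cells carrying a UAS-driven beta-lactamase reporter were plated in medium with 2% charcoal-stripped FBS and rested 6 hr at 37C. Compounds were added with 1 nM R5020 (final) for 16 hr, then FRET substrate loaded 2 hr at room temperature.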

[18] = target: Nuclear receptor subfamily 1 group I member 2 (Rattus norvegicus) (UniProt Q9R1A7); experiment: Rat pregnane X receptor (rPXR) activation by small molecules, qHTS assay (AID 1346983); settings: rPXR luciferase reporter cells, One-Glo luminescence, 24 h; stronger effect = higher value; further: nearly all actives have a fitted effect of over 20% in size
Chain of Nuclear receptor subfamily 1 group I member 2 (Rattus norvegicus) (Q9R1A7 whole entry, looked up): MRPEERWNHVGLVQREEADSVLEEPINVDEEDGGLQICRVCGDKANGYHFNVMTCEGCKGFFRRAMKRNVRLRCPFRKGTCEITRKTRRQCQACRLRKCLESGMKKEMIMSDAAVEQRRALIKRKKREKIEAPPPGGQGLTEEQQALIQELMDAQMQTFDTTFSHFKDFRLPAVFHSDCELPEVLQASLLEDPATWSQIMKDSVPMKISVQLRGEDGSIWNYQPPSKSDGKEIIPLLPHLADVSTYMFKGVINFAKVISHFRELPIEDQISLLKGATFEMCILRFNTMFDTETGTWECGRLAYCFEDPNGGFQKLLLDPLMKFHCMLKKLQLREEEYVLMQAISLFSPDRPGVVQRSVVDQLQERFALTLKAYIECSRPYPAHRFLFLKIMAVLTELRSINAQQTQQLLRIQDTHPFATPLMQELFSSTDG
Method in brief: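 Luminescent readout (One-Glo luciferase, 30 min room temperature) followed 24 hr compound treatment at 37 C of rPXR cells plated 2,000 per well and preincubated 5hr; qHTS format with compounds delivered in DMSO.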

[19] = target: Nuclear receptor subfamily 1 group I member 2 (Homo sapiens) (UniProt O75469); experiment: CYP3A4 induction through human pregnane X receptor (PXR) by small molecules, qHTS assay (AID 1346984); further: nearly all actives have a fitted effect of over 40% in size
Method in brief: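 Read-out is luminescence after One-Glo addition, following a 3 hr, 37C incubation with Luciferin-IPA CYP3A4 substrate (3uM final). Before that, compounds were on DPX-2 cells (HepG2 co-transfected with PXR element plus CYP3A4-promoter luciferase) for 24 hr at 37C.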

[20] = target: Nuclear receptor subfamily 1 group I member 2 (Homo sapiens) (UniProt O75469); experiment: Human pregnane X receptor (PXR) activation by small molecules, qHTS assay (AID 1346985); further: nearly all actives have a fitted effect of over 40% in size
Method in brief: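 DPX-2 cells (HepG2 co-transfected with a PXR response element and a CYP3A4-promoter luciferase construct) were seeded at 2,000 per well, rested 5 hr at 37C, then exposed to DMSO-dissolved compounds for 24 hr. Activation was read as luciferase luminescence.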

| SMILES | Potency [1] | Potency [2] | Potency [3] | Potency [4] | outcome [5] | Potency [6] | outcome [7] | Potency [8] | outcome [9] | Potency [10] | outcome [11] | Potency [12] | outcome [13] | Potency [14] | Potency [15] | Potency [16] | Potency [17] | max activation [18] | Potency [19] | Potency [20] |
| --- | --- | --- | --- | --- | --- | --- | --- | --- | --- | --- | --- | --- | --- | --- | --- | --- | --- | --- | --- | --- |
| CC(C)c1ccc(O)cc1 | inactive | inactive | inactive | inactive | inactive | inactive | inactive | inactive | inactive | inactive | inactive | inactive | inactive | inactive | inactive | inactive |  |  |  |  |
| CCN(CC)C1CCCCC1 | inactive | inactive |  |  | inactive | inactive |  | inactive |  | inactive | inactive | inactive | inactive |  | inactive | inactive | inactive |  |  |  |
| CON(C)C(=O)Nc1ccc(Br)cc1 | inactive | inactive |  |  | inactive | inactive |  | inactive | inactive | inactive | inactive | inactive |  | inactive | 38.6 µM (active) | inactive | inactive |  |  |  |
| O=C1C2CC=CCC2C(=O)N1SC(Cl)(Cl)Cl (configuration not stated) | inactive | inactive |  |  | inactive | inactive and 48.2 µM (active) | inactive | inactive and 33.3 µM (active) |  | inactive and 21.3 µM (active) | inactive | 68.3 µM (active) and 12 µM (active) | inactive | inactive and 60.1 µM (active) | inactive | inactive | inactive and 42.6 µM (active) | -17% (inactive) | inactive | inactive |
| C[C@]12C=CC(=O)C=C1CC[C@@H]1[C@@H]2CC[C@@]2(C)[C@H]1CC[C@]2(C)O | inactive | 3.35 µM (active) |  |  | inactive | inactive |  | inactive |  | inactive | inactive | inactive | inactive | inactive | inactive | inactive | inactive | -4.23% (inactive) | inactive |  |
| CN=CNc1ccc(C)cc1C | inactive | inactive |  | inactive | inactive | inactive |  |  |  | inactive | inactive | inactive | inactive | inactive | inactive | inactive | inactive |  |  |  |
| O=C(CCl)NCO | inactive | inactive |  |  | inactive | inactive | inactive | inactive |  | inactive | inactive | inactive |  | inactive | inactive | inactive | inactive |  |  |  |
| CCc1ccc(C2CCNCC2)cc1 | inactive | inactive |  |  | inactive | inactive | inactive | inactive |  | inactive | inactive | inactive |  |  | inactive | inactive | inactive |  |  |  |
| CC(C)(C)NC[C@H](O)c1ccc(O)cc1Cl | inactive | inactive |  | inactive | inactive | inactive |  | inactive | inactive | inactive | inactive | inactive | inactive | inactive | inactive | inactive | inactive |  |  |  |
| O=C(O)c1c(Cl)ccc2cc(Cl)cnc12 | inactive | inactive | inactive | inactive | inactive | inactive | inactive | inactive | inactive | inactive | inactive | inactive | inactive | inactive | inactive | inactive |  |  |  |  |
| CCOP(=O)(CN(CCO)CCO)OCC | inactive | inactive |  | inactive | inactive | inactive | inactive |  |  | inactive | inactive | inactive | inactive | inactive | inactive | inactive | inactive |  |  |  |
| c1ccc2c(c1)CCNC2 | inactive | inactive | inactive | inactive | inactive | inactive | inactive | inactive | inactive | inactive | inactive | inactive | inactive | inactive | inactive | inactive |  |  |  |  |
| CC(C)(C1CCC(O)CC1)C1CCC(O)CC1 (configuration not stated) | inactive | inactive |  | inactive | inactive | inactive | inactive |  |  | inactive | inactive | inactive | inactive | inactive |  | inactive | 27.3 µM (active) |  |  |  |
| O=[N+]([O-])c1cccc(CCl)c1 | inactive | inactive | inactive | inactive | inactive | inactive | inactive | inactive | inactive | inactive | inactive | inactive | inactive | inactive |  |  |  |  |  |  |
| CC(C)[N+](C)(CCC(C(N)=O)(c1ccccc1)c1ccccc1)C(C)C | inactive | inactive |  | inactive | inactive | inactive |  | inactive | inactive | inactive | inactive | inactive | inactive | inactive | inactive | inactive | inactive | 0.796% (inactive) | inactive | inactive |
| CCOC1Oc2ccc(OS(C)(=O)=O)cc2C1(C)C (configuration not stated) | inactive | inactive |  |  | inactive | inactive |  | inactive | inactive | inactive | inactive | inactive | inactive | inactive | 21.5 µM (active) | inactive | 30.4 µM (active) |  |  |  |
| CCNc1nc(Cl)nc(NC(C)(C)C)n1 | inactive | inactive | inactive | inactive | inactive | inactive | inactive | inactive | inactive | inactive | inactive | inactive | inactive | inactive | 30.6 µM (active) | inactive |  |  |  |  |
